Screens as filed in PubChem.
Sampled rows, rich in hits. Any-hit rate of the full collection: about 11%.
JMJD2A Tudor inh – blocks the human JMJD2A Tudor domain; O75164; AlphaScreen JMJD2A-Tudor / H3K4me3 peptide binding; Potency, µM (titrated, usually from 114 µM), for the others: at the highest dose activity change, negative = inhibition, hits mostly inhibitors; 4.4% of 390,000 active; AID 504339; further: on the % scale 0 is the no-effect control and ±100 the full control effect; nearly all actives have a fitted effect of over 50% in size
HP1b chromo inh – HP1-beta chromodomain-methylated histone interaction inhibition; P83916; 0.56% of 390,000 active; AlphaScreen HP1-beta / biotin-H3K9me3 peptide binding; Potency, µM (series often up to 114 µM), inactives show at the highest dose activity change, negative = inhibition, usual class: inhibitors; further: nearly all actives have a fitted effect of over 70% in size
Target sequence (P83916 whole entry, looked up): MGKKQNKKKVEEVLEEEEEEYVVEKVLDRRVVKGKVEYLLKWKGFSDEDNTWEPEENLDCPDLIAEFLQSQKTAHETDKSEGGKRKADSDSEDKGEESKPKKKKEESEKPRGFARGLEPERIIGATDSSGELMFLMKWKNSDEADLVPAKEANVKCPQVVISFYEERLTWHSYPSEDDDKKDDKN
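AlphaScreen: HP1-beta (50 nM) preformed 30 min with biotin-H3(1-18)K9me3 peptide (50 nM) in PBS pH 7.4, 0.01% Tween-20. Compound added for 30 min at RT, then streptavidin donor/nickel chelate acceptor beads (10 ug/mL) for 30 min.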
BAZ2B block – inhibitors of human BAZ2B bromodomain; Q9UIF8; AlphaScreen BAZ2B-H3K14Ac peptide displacement; Potency, µM (top dose mostly 114 µM), for the others: at the top dose activity change, negative = inhibition, actives largely listed as inhibitors; 4.4% of 360,000 active; AID 504333; further: on the % scale 0 is the no-effect control and ±100 the full control effect; nearly all actives have a fitted effect of over 60% in size
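BAZ2B 50 nM plus b-H3(5-23)K14Ac 50 nM, PBS pH 7.4/0.01% Tween-20, 30 min RT; compound added (max 110 uM), 30 min RT; streptavidin donor/Ni-chelate acceptor beads 10 ug/mL final, 20 min dark; AlphaScreen read.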
PLK1 PBD block – PLK1 (human) polo-box domain binding inhibition | P53350 | Plk1 PBD binding of FITC phosphopeptide, fluorescence polarization | Potency, µM, inactives show max response, negative = inhibition, actives largely listed as inhibitors | 2.8% of 360,000 active | AID 720504; further: series mostly up to about 57 µM; on the % scale 0 is the no-effect control and ±100 the full control effect; nearly all actives have a fitted effect of over 65% in size
G9a inh – blocks human histone lysine methyltransferase G9a; G9a H3K9 monomethylation, AlphaScreen, 2 h; Potency, µM (top dose mostly 102 µM), for the others: top-dose activity, negative = inhibition, hits mostly inhibitors; 8.8% of 350,000 active; Q96KQ7; further: on the % scale 0 is the no-effect control and ±100 the full control effect; nearly all actives have a fitted effect of over 75% in size
Target sequence (Q96KQ7 913-1193 limits assumed): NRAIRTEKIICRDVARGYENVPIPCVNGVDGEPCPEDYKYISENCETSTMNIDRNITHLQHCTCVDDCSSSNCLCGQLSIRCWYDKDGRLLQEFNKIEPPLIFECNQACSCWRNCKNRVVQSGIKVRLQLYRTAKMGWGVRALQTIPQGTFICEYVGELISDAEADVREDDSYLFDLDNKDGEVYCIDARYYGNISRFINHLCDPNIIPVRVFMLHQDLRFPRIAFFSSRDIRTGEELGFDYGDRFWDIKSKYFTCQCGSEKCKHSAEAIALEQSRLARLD
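Readings reflect AlphaScreen signal from monomethyl-H3K9 antibody detection. HMT at 20 nM; substrate b-H3K9 500 nM; cofactor SAM 20 uM; 2 h RT reaction; compounds tested as titrations in qHTS with 15 min preincubation.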
VDR inhibitor – inhibitors of human vitamin D receptor | P11473 | VDR-SRC2-3 peptide fluorescence polarization, 2 h | Potency, µM, inactives show max response, negative = inhibition, most hits filed as inhibitors | 0.93% of 400,000 active | AID 504847; further: on the % scale 0 is the no-effect control and ±100 the full control effect
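VDR–SRC2-3 interaction, FP format. Cmpds 23 nl via pintool, brief spin, 2 h ambient incubation.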
* marks the source's active call; other numbers are inactive results; ! = a repeat was not active; [ ] = dose if it differs, or a comment. The call rests on the fitted dose curve; in most records, active means well fitted curve in the direction sought with a large enough effect; inconclusive means small, poorly fitted or top-dose-only effect, or another doubt; inactive means no such curve, though single readings can be large; an effect the other way counts as inactive or inconclusive. Potency means the concentration at half of the fitted maximal effect.

`CC(NC(=O)COc1cccnc1[N+](=O)[O-])c1ccc(Cl)cc1` (stereo not given) gave JMJD2A Tudor inh -4.1%, HP1b chromo inh 30.1%, BAZ2B block -0.8%, PLK1 PBD block 0.2%, G9a inh 8.5% and VDR inhibitor 3.3%.
For Cc1c(P(=S)(c2ccccc2)c2ccccc2)c2ccccc2n1C(=O)NCc1ccc(F)cc1 the results were JMJD2A Tudor inh -15.6%.
Screening COc1ccc(NC(=O)c2nnn(CC(=O)Nc3cccc(C)c3C)c2N)c(OC)c1 returned JMJD2A Tudor inh -1.3%, HP1b chromo inh 27.6%, BAZ2B block 7.9%[57.1 µM], G9a inh -4.6%[59 µM] and VDR inhibitor 17.0%.
Screening CCNC(=S)N1CCN(c2ccc([N+](=O)[O-])cc2)CC1 returned JMJD2A Tudor inh -17.8%[11.4 µM], HP1b chromo inh -22.7%, BAZ2B block -25.1%, PLK1 PBD block 29.9µM*, G9a inh -0.9% and VDR inhibitor -8.9%.
Screening Fc1cccc(CN2CCSCC2)c1 returned JMJD2A Tudor inh 20µM*, HP1b chromo inh inconclusive, BAZ2B block 50.1µM*, PLK1 PBD block -10.3%, G9a inh 25.1µM* and VDR inhibitor 4.8%.
Cc1ccc(Cl)cc1NC(=O)N1CCC2(CC1)Oc1ccccc1C(=O)N2Cc1ccccc1F was read as JMJD2A Tudor inh -3.3%, HP1b chromo inh 58.7%, BAZ2B block 0.1%, G9a inh 0.3%[59 µM] and VDR inhibitor -21.7%.
CCCc1sc(C(=O)Nc2nnc(C3CC3)s2)cc1CC was read as JMJD2A Tudor inh -13.4%, HP1b chromo inh -1.1%, BAZ2B block -1.0%, PLK1 PBD block -1.5%, G9a inh inconclusive and VDR inhibitor -11.1%.
CCOC(=O)CC(NCc1ccc(OC)c(OCC)c1)c1ccc(C)cc1 (stereo not given) was read as JMJD2A Tudor inh 56.2µM*, HP1b chromo inh 3.9%, BAZ2B block -15.5%, PLK1 PBD block 21.2µM*, G9a inh -14.1%[12.7 µM] and VDR inhibitor -10.7%.
COc1ccc(OCC(=O)N/N=C/c2ccc(OC)c(OC)c2C(=O)O)cc1 was read as JMJD2A Tudor inh 2.8%, HP1b chromo inh 34.1%, BAZ2B block -2.6%, PLK1 PBD block 1.9%, G9a inh 1.6%[59 µM] and VDR inhibitor -7.7%.
`COc1ccc(C2CC(=O)C3=C(C2)NC(C)=C(C#N)C3c2ccc(N(C)C)cc2)cc1` (stereo not given) gave JMJD2A Tudor inh inconclusive, HP1b chromo inh inconclusive, BAZ2B block inconclusive, PLK1 PBD block -2.9%, G9a inh 12.6µM* and VDR inhibitor -2.2%.
Screening COc1ccc2nc(N(CCN(C)C)C(=O)c3ccc4c(c3)OCCO4)sc2c1 returned JMJD2A Tudor inh -31.9%, HP1b chromo inh 7.5%, BAZ2B block inconclusive, PLK1 PBD block 2.7% and VDR inhibitor 1.2%.
`S=C(Nc1ccccc1)N1CCc2ccccc21` gave JMJD2A Tudor inh -24.7%, HP1b chromo inh 11.1%, BAZ2B block -6.2%, PLK1 PBD block -15.6%, G9a inh 19.0%[0.501 µM] and VDR inhibitor -25.6%.
Screening Cc1ccc(/C=C(\C#N)C(=O)NC(C)c2ccccc2)o1 (stereo not given) returned JMJD2A Tudor inh -13.1%, HP1b chromo inh 26.1%, BAZ2B block -17.6%, PLK1 PBD block 2.8%, G9a inh -22.2% and VDR inhibitor 5.7%.
Screening CCOc1ccc(CN(C)CCc2ccccn2)cc1 returned JMJD2A Tudor inh 17.8µM*, HP1b chromo inh 25.1µM*, BAZ2B block 56.2µM*, PLK1 PBD block -5.9%, G9a inh 17.8µM* and VDR inhibitor 4.2%.
For Cc1ccc(Nc2nc(NCc3ccco3)nc3nccnc23)cc1Cl the results were JMJD2A Tudor inh -6.4%, HP1b chromo inh 54.0% and VDR inhibitor -0.2%.
`S=c1[nH]nc(Cn2nnc3ccccc32)n1-c1ccccc1` gave JMJD2A Tudor inh 6.31µM*, HP1b chromo inh 35.0%, BAZ2B block -16.1%, PLK1 PBD block -4.2%, G9a inh 31.6µM* and VDR inhibitor 5.7%.
COc1ccc(CNc2cccnc2)c(OC)c1OC was read as JMJD2A Tudor inh -6.2%, HP1b chromo inh 44.0%, PLK1 PBD block 9.9% and VDR inhibitor -10.4%.
`COc1ccc(N2C(=O)C(Cl)=C(Nc3ccc(OC)cc3OC)C2=O)cc1` gave JMJD2A Tudor inh -15.2%, HP1b chromo inh 9.8%, BAZ2B block 17.2%, PLK1 PBD block -10.9%, G9a inh inconclusive and VDR inhibitor 1.2%.
For CNC[C@H](O)c1ccc(O)c(O)c1 the results were JMJD2A Tudor inh -28.1%, HP1b chromo inh 14.3%, BAZ2B block 50.1µM*, PLK1 PBD block -3.8%, G9a inh 7.94µM*! and VDR inhibitor 31.6µM*!.
Screening O=C(CN1C(=O)S/C(=C\c2ccc(C(=O)O)cc2)C1=O)Nc1ccccc1 returned JMJD2A Tudor inh -14.4%, HP1b chromo inh 45.6%, BAZ2B block -1.7%, PLK1 PBD block -16.2% and VDR inhibitor -15.1%.
`CC(NS(=O)(=O)OCC(Cl)(Cl)Cl)c1ccc(C(C)(C)C)cc1` (stereo not given) gave JMJD2A Tudor inh 33.6%, HP1b chromo inh 111.3%, BAZ2B block 9.8%, PLK1 PBD block -19.0%, G9a inh 42.1% and VDR inhibitor -11.0%.
CC1CCC/C(=C\Nc2ccc3c(c2)OCO3)C1=O (stereo not given) was read as JMJD2A Tudor inh 100µM*, HP1b chromo inh -10.4%, BAZ2B block inconclusive, PLK1 PBD block -19.3%, G9a inh 8.91µM* and VDR inhibitor -1.7%.
For Cc1cc(C)cc(C(=O)NC(CC(N)=O)c2ccc(N3CCC(Cc4ccccc4)CC3)c([N+](=O)[O-])c2)c1 (stereo not given) the results were JMJD2A Tudor inh -20.3%, HP1b chromo inh 19.8%, BAZ2B block inconclusive, PLK1 PBD block 0.1%, G9a inh 50.1µM* and VDR inhibitor 5.3%.
For Cc1ccc(S(=O)(=O)N2CCc3cc(C(=O)N(C)Cc4ccccc4)ccc32)cc1 the results were JMJD2A Tudor inh -24.8%, HP1b chromo inh -3.0%, BAZ2B block -10.8%, G9a inh -31.2%[59 µM] and VDR inhibitor -1.6%.
N#CC1=C(O)C(c2ccccc2)n2c1nc(=O)c1ccccc12 (stereo not given) was read as JMJD2A Tudor inh -20.3%, HP1b chromo inh 30.0%, BAZ2B block inconclusive, PLK1 PBD block -5.5%, G9a inh 25.1µM* and VDR inhibitor -12.0%.
For CC(Sc1cccc[n+]1[O-])C(=O)Nc1cccc([N+](=O)[O-])c1 (stereo not given) the results were JMJD2A Tudor inh 1.0%, HP1b chromo inh 39.7%, PLK1 PBD block inconclusive, G9a inh inconclusive and VDR inhibitor -16.3%.
For CC(C)(C)c1ccc(C(=O)NC(=O)CSc2n[nH]c(N)n2)cc1 the results were JMJD2A Tudor inh -9.5%, HP1b chromo inh -5.1%, BAZ2B block 9.4%, PLK1 PBD block -15.0%, G9a inh 12.0%[12.7 µM] and VDR inhibitor 31.6%.
